In the library only some 31% were active in any assay of this set; here they are far more common.
CYP2C9 activ: increases human cytochrome P450 2C9 activity | recombinant CYP2C9, luciferin-H conversion, luminescence; stronger effect = higher value; factor 1 = untreated enzyme, 0 = blocked | activation factor at 5 µM | 96,000 compounds, 1.4% hits;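 active = activation factor of 2 or more for CYP2C9 at a 5 µM dose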;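 note: 0 = sulfaphenazole-blocked wells and 1 = vehicle-only wells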
Target sequence (P11712 whole entry, looked up): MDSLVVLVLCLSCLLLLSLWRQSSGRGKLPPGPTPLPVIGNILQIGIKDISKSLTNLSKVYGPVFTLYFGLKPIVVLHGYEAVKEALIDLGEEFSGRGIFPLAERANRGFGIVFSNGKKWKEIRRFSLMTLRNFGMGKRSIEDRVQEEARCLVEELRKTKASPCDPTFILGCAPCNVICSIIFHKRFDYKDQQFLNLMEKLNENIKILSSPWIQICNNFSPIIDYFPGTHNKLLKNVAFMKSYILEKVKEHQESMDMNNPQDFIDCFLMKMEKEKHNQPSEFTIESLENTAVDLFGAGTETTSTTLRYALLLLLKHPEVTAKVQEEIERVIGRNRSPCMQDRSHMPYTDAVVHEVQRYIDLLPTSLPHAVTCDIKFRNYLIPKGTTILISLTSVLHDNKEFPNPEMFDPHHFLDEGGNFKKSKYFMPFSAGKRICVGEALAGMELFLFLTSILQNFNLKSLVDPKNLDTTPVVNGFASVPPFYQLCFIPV
PLAP activator: activates human placental alkaline phosphatase. P05187. purified PLAP enzyme, luminescent substrate read-out; stronger effect = higher value. activation fold at 20 µM. 96,000 compounds, 1.2% hits; in the data active = activation fold above about 2
CYP2C19 activ: activators of human cytochrome P450 2C19. P33261. recombinant CYP2C19, luciferin-H EGE luminescence; stronger effect = higher value; 0 = fully inhibited enzyme, 1 = untreated enzyme. activation factor at 5 µM. 96,000 tested, under 10 active;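 active = activation factor of at least 2 at 5 µM in the primary screen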;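 note: 0 = wells with 2.5 mM tranylcypromine and 1 = vehicle-only wells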
CYP2C19 inh: human CYP2C19 inhibition. P33261. CYP2C19 Supersomes, luciferin-H EGE luminescence, 30 min. inhibition, % at 5 µM. 96,000 compounds, 21% hits. AID 778;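 active = CYP2C19 inhibition above a set limit at 5 µM in the primary screen, cut at about 50% in these data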;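 note: plate controls were negative control wells for no effect and 2.5 mM tranylcypromine positive control for full effect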
CYP2C9 inhib: human CYP2C9 inhibition; 96,000 compounds, 20% hits; P11712; inhibition, % at 5 µM; CYP2C9 Supersomes, luciferin-H conversion, luminescence;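 active = blocking of liver enzyme CYP2C9 beyond about 50% at 5 µM, limit read from the data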
Numbers without * were called inactive.

What do the screens show for `COc1ccc2oc(C)c(C(=O)NN)c2c1`?
CYP2C9 activ: 0.9; PLAP activator: 1; CYP2C19 activ: 1.1; CYP2C19 inh: -10; CYP2C9 inhib: 9

What do the screens show for `CCOC(=O)c1cnn(-c2ccccc2)c1-n1cccc1C(=O)C(=O)Nc1ccc(OC)cc1`?
CYP2C9 activ: 0.2; PLAP activator: 1.2; CYP2C19 activ: 0.7; CYP2C19 inh: 30; CYP2C9 inhib: 80*

How did O=C(Nc1ccon1)c1cc2ccccc2oc1=O do in these assays?
CYP2C9 activ: 1; PLAP activator: 1.1; CYP2C19 activ: 1.1; CYP2C19 inh: -11; CYP2C9 inhib: 4

How did CC1CCN(C(=O)c2ccc3c(c2NCCO)C(=O)c2ccccc2C3=O)CC1 do in these assays?
CYP2C9 activ: 0.8; PLAP activator: 1.2; CYP2C19 activ: 0.2; CYP2C19 inh: 81*; CYP2C9 inhib: 24

What do the screens show for `O=S(=O)(c1cnc[nH]1)N1CCc2ccccc21`?
CYP2C9 activ: 0; PLAP activator: 0.8; CYP2C19 activ: 0; CYP2C19 inh: 98*; CYP2C9 inhib: 100*

Results for COCCCNC(=O)CNC(=S)N(Cc1ccc(F)cc1)C1CCCCC1 ?
CYP2C9 activ: 0.8; PLAP activator: 1.4; CYP2C19 activ: 0.8; CYP2C19 inh: 17; CYP2C9 inhib: 20

Results for NC(=O)CN1CCOCCN(CC(N)=O)CCOCC1 ?
CYP2C9 activ: 1; PLAP activator: 1.2; CYP2C19 activ: 1.1; CYP2C19 inh: -6; CYP2C9 inhib: -1

What do the screens show for `CCC(=O)c1ccc(OCc2ccc(C(=O)OC)o2)c(OC)c1`?
CYP2C9 activ: 0.4; PLAP activator: 0.9; CYP2C19 activ: 0.6; CYP2C19 inh: 40; CYP2C9 inhib: 56*

Results for Cc1ccc(CSc2nc3ccncc3[nH]2)cc1 ?
CYP2C9 activ: 0.1; PLAP activator: 2.7*; CYP2C19 activ: 0; CYP2C19 inh: 99*; CYP2C9 inhib: 88*

What do the screens show for `COCCn1nnnc1C(c1ccc(OC)cc1OC)N1CCN(c2ccccc2F)CC1` (stereo not given)?
CYP2C9 activ: 0.8; PLAP activator: 1.4; CYP2C19 activ: 0.7; CYP2C19 inh: 30; CYP2C9 inhib: 19

What do the screens show for `Cc1ccc(SCCNC(=O)C(C)C)cc1`?
CYP2C9 activ: 0.9; PLAP activator: 0.9; CYP2C19 activ: 0.9; CYP2C19 inh: 11; CYP2C9 inhib: 8

What do the screens show for `COc1cc(NS(=O)(=O)c2ccc(C)c(C)c2)c(OC)cc1Cl`?
CYP2C9 activ: 0.1; PLAP activator: 1.4; CYP2C19 activ: 0; CYP2C19 inh: 100*; CYP2C9 inhib: 95*

How did O=C(c1cccs1)N1CCN(CCCc2ccccc2)CC1 do in these assays?
CYP2C9 activ: 0.7; PLAP activator: 1; CYP2C19 activ: 0.7; CYP2C19 inh: 26; CYP2C9 inhib: 27

Results for Cc1ccc(CNC2=NCCCCC2)n1C ?
CYP2C9 activ: 1; PLAP activator: 0.9; CYP2C19 activ: 1; CYP2C19 inh: 0; CYP2C9 inhib: 2

Results for Cc1ccccc1Nc1nc(N)nc(CSCc2c(C)noc2C)n1 ?
CYP2C9 activ: 0.4; PLAP activator: 1.2; CYP2C19 activ: 0.4; CYP2C19 inh: 64*; CYP2C9 inhib: 57*

What do the screens show for `O=S(=O)(c1ccc2c(c1)OCCO2)N1CCC(c2nc3ccccc3[nH]2)CC1`?
CYP2C9 activ: 1.6; PLAP activator: 1.1; CYP2C19 activ: 0.4; CYP2C19 inh: 63*; CYP2C9 inhib: -57

Results for Cc1c(Cc2ccccc2)c(=O)oc2cc(OCc3nn[nH]n3)ccc12 ?
CYP2C9 activ: 0.6; PLAP activator: 1.1; CYP2C19 activ: 1.1; CYP2C19 inh: -13; CYP2C9 inhib: 44

Results for COC(=O)Cc1ccc2c3ccccc3n(C)c2c1 ?
CYP2C9 activ: 1; PLAP activator: 1; CYP2C19 activ: 0.3; CYP2C19 inh: 71*; CYP2C9 inhib: 4

How did COC(=O)CN(c1ccc(C)c(Cl)c1)S(C)(=O)=O do in these assays?
CYP2C9 activ: 1.1; PLAP activator: 1.4; CYP2C19 activ: 0.5; CYP2C19 inh: 54*; CYP2C9 inhib: -9

How did CC12/C(=N/O)C3C4CC5C3/C(=N/O)C1C5C42 (stereo not given) do in these assays?
CYP2C9 activ: 0.9; PLAP activator: 0.9; CYP2C19 activ: 0.9; CYP2C19 inh: 9; CYP2C9 inhib: 8

How did CCCCN1C2CCCC1CC(NC(=O)c1ccc(OC)c(OC)c1)C2 (stereo not given) do in these assays?
CYP2C9 activ: 0.9; PLAP activator: 0.9; CYP2C19 activ: 1; CYP2C19 inh: 1; CYP2C9 inhib: 9

What do the screens show for `O=C1C2C3c4ccccc4C(c4ccccc43)C2C(=O)N1/N=C/c1cccc(O)c1` (stereo not given)?
CYP2C9 activ: 1; PLAP activator: 1; CYP2C19 activ: 0.7; CYP2C19 inh: 33; CYP2C9 inhib: -1

Results for CCOC(=O)CC(=O)Nc1nnc(C(C)C)s1 ?
CYP2C9 activ: 1; PLAP activator: 1.5; CYP2C19 activ: 1; CYP2C19 inh: 4; CYP2C9 inhib: 3

What do the screens show for `Cc1ccc(NC(=O)CN2C(=O)S/C(=C\c3cccn3-c3cccc(C(=O)O)c3)C2=O)c(C)c1`?
CYP2C9 activ: 0.6; PLAP activator: 1.6; CYP2C19 activ: 0.9; CYP2C19 inh: 11; CYP2C9 inhib: 42

Results for Cc1ccccc1-c1ccc(=O)n(CC(=O)Nc2ccc(N3CCOCC3)cc2)n1 ?
CYP2C9 activ: 0.9; PLAP activator: 1.5; CYP2C19 activ: 0.9; CYP2C19 inh: 10; CYP2C9 inhib: 12

How did C=CCn1c(SCCC(=O)O)nc2c1c(=O)n(C)c(=O)n2C do in these assays?
CYP2C9 activ: 1; PLAP activator: 1; CYP2C19 activ: 1; CYP2C19 inh: 3; CYP2C9 inhib: -2

How did COc1ccc(C2=CC(c3cc(OC)c(OC)c(OC)c3)NC(=S)N2)cc1 (stereo not given) do in these assays?
CYP2C9 activ: 0.1; PLAP activator: 1.5; CYP2C19 activ: 0.3; CYP2C19 inh: 74*; CYP2C9 inhib: 94*

Results for O=C(c1cccc(F)c1)N1CCN(C(=O)c2cc3ncc(Br)cn3n2)CC1 ?
CYP2C9 activ: 0.9; PLAP activator: 1; CYP2C19 activ: 0.8; CYP2C19 inh: 24; CYP2C9 inhib: 11

How did COc1cccc(NC(=O)CSc2nc3c(c(-c4ccco4)c2C#N)CCCC3)c1 do in these assays?
CYP2C9 activ: 0.5; PLAP activator: 0.9; CYP2C19 activ: 0.9; CYP2C19 inh: 12; CYP2C9 inhib: 53*

What do the screens show for `CCC(C)n1cnc2c(c1=O)c1nc3ccccc3nc1n2Cc1ccc2c(c1)OCO2` (stereo not given)?
CYP2C9 activ: 0; PLAP activator: 1.4; CYP2C19 activ: 0.2; CYP2C19 inh: 81*; CYP2C9 inhib: 99*

What do the screens show for `CN1CCN(C(=O)c2ccccc2NC(=O)Cc2ccccc2)CC1`?
CYP2C9 activ: 1; PLAP activator: 1; CYP2C19 activ: 0.9; CYP2C19 inh: 5; CYP2C9 inhib: 3

How did COc1ccccc1C(=O)NCC(=O)n1nc(C)cc1C do in these assays?
CYP2C9 activ: 3*; PLAP activator: 0.9; CYP2C19 activ: 0.9; CYP2C19 inh: 5; CYP2C9 inhib: -197

How did O=C(Nc1ccccc1)c1ccccc1NC(=O)C1CCCCC1 do in these assays?
CYP2C9 activ: 0.7; PLAP activator: 0.9; CYP2C19 activ: 0.8; CYP2C19 inh: 20; CYP2C9 inhib: 34
